# Bioassay records from PubChem BioAssay.
# A selection: hits, their analogues and other compounds. The true share with any hit is near 3.2%.
# LmPK inh: qHTS Assay for Inhibitors of Leishmania Mexicana Pyruvate Kinase (LmPK); Q27686; purified LmPK, Kinase-Glo ATP luminescence, 1 h; Potency, µM (top dose mostly 57.5 µM), without a hit: at the highest dose activity change, negative = inhibition, most hits filed as inhibitors; 290,000 tested, 0.37% active; AID 1721, 2009
# Target sequence (Q27686 whole entry, looked up): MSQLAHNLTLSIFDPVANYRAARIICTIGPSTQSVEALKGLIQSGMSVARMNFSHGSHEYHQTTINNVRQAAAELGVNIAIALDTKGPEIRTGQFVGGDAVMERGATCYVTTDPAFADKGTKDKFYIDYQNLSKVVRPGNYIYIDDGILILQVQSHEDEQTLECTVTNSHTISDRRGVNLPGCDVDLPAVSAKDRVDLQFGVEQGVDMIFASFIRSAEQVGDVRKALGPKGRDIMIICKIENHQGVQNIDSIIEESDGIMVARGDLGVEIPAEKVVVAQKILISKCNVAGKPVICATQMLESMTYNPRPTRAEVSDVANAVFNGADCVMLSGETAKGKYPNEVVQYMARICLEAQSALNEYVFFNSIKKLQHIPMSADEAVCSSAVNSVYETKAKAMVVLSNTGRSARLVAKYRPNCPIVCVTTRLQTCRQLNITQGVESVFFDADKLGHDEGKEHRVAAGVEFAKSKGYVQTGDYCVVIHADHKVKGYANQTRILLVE
#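 ATP generated from ADP (0.1 mM) and PEP (0.5 mM) by 0.1 nM LmPK over 1 h at room temperature (pH 7.2 imidazole buffer) was detected by coupled luciferase luminescence. Values were normalized to uninhibited and no-enzyme wells.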
# RE007 growth inh: qHTS Assay for Inhibitors of the HIV-1 protein Vpr; S. pombe RE007 Vpr strain, BacTiter-Glo ATP luminescence, 24 h; Potency, µM (highest dose often 92.2 µM), for the others: top-dose activity change, negative = less growth, hits mostly inhibitors; 360,000 tested, 0.21% active; AID 651644, 2012; active = well fitted falling curve with a large enough effect; inconclusive = small, poorly fitted or top-dose-only effect; inactive = no such curve, though single readings can be large or run the other way; also: nearly all actives have a fitted effect of over 50% in size
#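 Fission yeast strain RE007, carrying one chromosomally integrated HIV-1 vpr copy, was seeded at OD 0.01 in PMG+AL medium with 23 nL pinned compound. After 24 h at 30 °C and 99% humidity, viability was read by BacTiter-Glo luminescence.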
# Tb PYK inh: qHTS of Trypanosoma Brucei Inhibitors; pyruvate kinase (Trypanosoma brucei), Q57TT1; TbPYK enzyme, Kinase-Glo Plus ATP luminescence, 45 min; Potency, µM (series often up to 76.8 µM), inactives show at the highest dose activity, negative = inhibition, actives largely listed as inhibitors; 410,000 tested, 0.12% active; AID 624173, 2012; also: nearly all actives have a fitted effect of over 50% in size
#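 Luminescence from Kinase-Glo Plus, added after a 45-minute room-temperature reaction, served as the end-point read-out. The enzyme and substrate were preincubated with compound before ADP (130 uM final) initiated turnover. Concentration-effect curves came from normalized qHTS data.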
# Sm TGR block: qHTS Assay for the Inhibitors of Schistosoma Mansoni Peroxiredoxins | Potency, µM (doses to about 114 µM), for the others: top-dose activity change, negative = inhibition, hits mostly inhibitors | Schistosoma mansoni thioredoxin glutathione reductase (TGR), Q962Y6 | AID 485364, 2010 | purified TGR, DTNB reduction, TNB absorbance 405 nm | 360,000 tested, 3% active; also: nearly all actives have a fitted effect of over 60% in size
#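 TGR 20 nM + NADPH 100 uM (dispensed conc.), cpd preinc 15 min RT; start with NADPH (500 uM addition) then DTNB (15 mM addition). Kinetic TNB absorbance, 405 nm filter. Four-parameter Hill fit across titration.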
# AMA1-RON2 inh: qHTS for Inhibitors of AMA1-RON; Towards Development of Antimalarial Drug Lead: Primary Screen. Plasmodium falciparum AMA1 (3D7) - RON2 peptide interaction. AlphaScreen AMA1-biotinylated RON2 peptide binding. Potency, µM (highest dose often 58.2 µM), without a hit: top-dose activity change, negative = inhibition, actives largely listed as inhibitors. 360,000 tested, 0.2% active. AID 720542, 2013;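 also: 0% = vehicle wells and -100% = peptide control; nearly all actives have a fitted effect of over 45% in size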
#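 AMA1 (3D7) with his tag at 25 nM final met compounds first, then biotinylated RON2 peptide at 25 nM; detection used donor plus acceptor beads, 10 µg/mL apiece, read by AlphaScreen after 30 min at room temperature.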
# * hit, by the source's call; ? = inconclusive; / = no result shown; ! = a repeat was not active; [ ] = dose if it differs, or a comment. Unless noted, calls follow the shape of the dose curve; as a rule, active = well fitted curve in the direction sought with a large enough effect; inconclusive = small, poorly fitted or top-dose-only effect, or another doubt; inactive = no such curve, though single readings can be large; an effect the other way counts as inactive or inconclusive. Unless noted, % is scaled to controls: 0 for no effect and ±100 for the full control effect; potency is read from the fitted curve at half-maximal effect.
SMILES,LmPK inh,RE007 growth inh,Tb PYK inh,Sm TGR block,AMA1-RON2 inh
O=C(CSc1ccc(-c2ccco2)nn1)c1ccc(F)cc1,-8%,-11%,20µM*,20µM*,-26%
Cc1cc(C)cc(NC(=O)CCN2C(=O)c3ccccc3Sc3ncccc32)c1,/,/,4%,40µM*,/
Cc1[nH]c(=O)[nH]c1C(=O)CCCCC(=O)OCC(=O)Nc1ccccn1,0%,-12%,2%,4%,-24%
CCc1ccc(CN2CCC(CO)(CC3CCCCO3)CC2)o1 (stereo not drawn),0%,2%,-3%,0%,6%
CCN(CC(=O)Nc1ccc(C(C)=O)cc1)CC(=O)Nc1ccccc1C(F)(F)F,7%,4%,0%,32µM*,40%
Cc1ccc(O)c(C2=NNC(c3ccc(Cl)cc3)C2)c1 (stereo not drawn),5%,-11%,4%,45µM*,84%
CC(NC(=O)COC(=O)/C=C/c1ccco1)c1ccccc1 (stereo not drawn),2%,11%,-12%,28µM*,-4%
Cc1ccc(C(CCN(Cc2ccccc2)C(=O)c2ccco2)c2ccco2)cc1 (stereo not drawn),2%,-9%,-14%,20µM*,-16%
CCOc1cc(C(=O)Nc2ccc(-c3nc4ncccc4o3)cc2C)cc(OCC)c1OCC,/,/,-3%,-1%,/
O=C(CN1CCCN(S(=O)(=O)c2ccc(F)cc2)CC1)Nc1cccc(F)c1,-3%,-15%,9%,40µM*,-15%
O=C(CSc1nnc(-c2ccc(Cl)cc2)n1Cc1ccco1)Nc1ccc2c(c1)OCCO2,13%,-18%,-4%,25µM*,-29%
Cc1ccccc1Nc1nc(N)nc(COC(=O)/C=C/c2ccco2)n1,1%,3%,-10%,13µM*,19%
CCOC(=O)c1cc(-c2ccccc2)n(CCCC(=O)Nc2cccc(Cl)c2C)c1C,/,/,-6%[15.4 µM],37%,/
CNc1sc(C(=O)c2ccc(F)cc2)c(N)c1-c1nc2ccccc2s1,3%,?,?,40µM*,-1%
O=C1CC(c2ccc(O)c(O)c2)Oc2c1ccc(O)c2O (stereo not drawn),4%,4%,-17%,56µM*,?
O=C(COC(=O)/C=C/c1ccc(Br)o1)Nc1ccccc1F,5%,/,/,79µM*,/
CCc1nc2c(sc3nc4c(cc32)COC(C)(C)C4)c(=O)n1Cc1ccco1,?,-20%,-26%,?,-9%
CCOC(=O)c1cc(C)n(CC2CCC(C(=O)Nc3cc(OC)cc(OC)c3)CC2)c1C (stereo not drawn),/,/,1%,17%,/
CCCN(CCC)C(=O)Cn1c(=O)n(-c2ccc(CC)cc2)c(=O)c2c3c(sc21)CCC3,/,/,4%,-6%,/
Cn1c(Cc2c[nH]c3ccccc23)n[nH]c1=S,-5%,1%,18µM*,-18%,13%
CCOC(=O)c1[nH]c2c(c1C)C(=O)CC(c1ccco1)C2 (stereo not drawn),0%,-9%,-4%,40µM*,0%
COc1ccc(C2=NN3C(C2)c2ccccc2OC32C(=O)N(C)c3ccccc32)cc1 (stereo not drawn),0%,?,-19%,40µM*,29%
Cn1c(/C=C/c2ccccc2)nc2ccccc21,5µM*,?,?,10%,3%
COc1cccc(CN2CCN(Cc3[nH]c4ccccc4c3C)CC2CCO)c1 (stereo not drawn),1%,10%,-5%,-5%[57.1 µM],-7%
COc1ccc(N2CCN(C(=O)c3ccc4c(c3)N(Cc3ccc(F)cc3)C(=O)c3ccccc3S4=O)CC2)cc1 (stereo not drawn),/,/,-6%,5%,/
SMILES,LmPK inh,RE007 growth inh,Tb PYK inh,Sm TGR block,AMA1-RON2 inh
O=C(CCS(=O)(=O)c1ccccc1)Nc1nc2cc3c(cc2s1)OCCO3,2%,8%,-2%,10µM*,-13%
CC[C@H](C)[C@H](NC(=O)[C@H](CO)NC(=O)[C@H](CC(N)=O)NC(=O)[C@H](CC(C)C)NC(=O)[C@H](Cc1ccc(O)cc1)NC(=O)[C@H](CCCCN)NC(=O)[C@H](CCCCN)NC(=O)[C@@H](NC(=O)[C@H](C)NC(=O)[C@H](CCSC)NC(=O)[C@H](CCC(N)=O)NC(=O)[C@H](CCCCN)NC(=O)[C@H](CCCNC(=N)N)NC(=O)[C@H](CC(C)C)NC(=O)[C@H](CCCNC(=N)N)NC(=O)[C@@H](NC(=O)[C@H](Cc1ccc(O)cc1)NC(=O)[C@H](CC(N)=O)NC(=O)[C@H](CC(=O)O)NC(=O)[C@@H](NC(=O)[C@H](Cc1ccccc1)NC(=O)[C@@H](NC(=O)[C@H](C)NC(=O)[C@H](CC(=O)O)NC(=O)[C@H](CO)NC(=O)[C@@H](N)Cc1c[nH]cn1)C(C)C)[C@@H](C)O)[C@@H](C)O)C(C)C)C(=O)N[C@@H](CC(C)C)C(=O)N[C@@H](CC(N)=O)C(=O)O,/,/,13%,/,/
CCOc1cccc(N2C(=O)CC(n3cnc4ccccc43)C2=O)c1 (stereo not drawn),0%,-17%,4%,?,-9%
S=C(c1ccc(-c2ccc(Cl)c(Cl)c2)o1)N1CCOCC1,?,-15%,?,45µM*,-21%
COc1ccc(N=C2S/C(=C\c3ccco3)C(=O)N2CC(C)C)cc1,3%,?,3%,45µM*,-7%
COc1ccc(NC(=O)Cn2cc(C(=O)c3ccccc3OC)c(=O)c3ccc(C)nc32)cc1OC,/,/,-5%,-7%,/
S=c1[nH]cc(-c2ccccc2)n1-c1ccccc1Cl,?,0%,0%,1%,31%
COc1ccc(CCNC(=O)c2ccc(-n3c(C)cc4c3CCC(C)C4)cc2)cc1OC (stereo not drawn),/,/,-7%,-33%,/
C=CCOC(=O)C1=C(C)NC(C)=C(C(=O)OCC=C)C1c1ccc(C)o1,-2%,1%,11%,16µM*,-2%
Clc1ccc2c(c1)CCc1cccnc1C2=C1CCNCC1,1%,/,-7%,45µM*!,/
COc1ccc(CC(=O)NCc2n[nH]c(=S)n2-c2ccc(F)cc2)cc1,5%,-9%,?,9%,35%
COc1cc(C)c2c(c1C=O)Oc1c(c(C)c(O)c3c1C(O)OC3=O)OC2=O (stereo not drawn),16%,11%,-9%,20µM*,?
COc1ccc(OC)c(NC(=O)COCc2cc(-c3ccco3)on2)c1,/,/,7%[15.4 µM],-2%,/
Cc1cc(=O)c2cc(C(=O)Nc3ccc(C)c(C)c3)ccc2[nH]1,/,/,-6%,0%,/
O=C(/C=C/c1ccc([N+](=O)[O-])cc1)NCc1cccnc1,0%,-2%,6%,-27%,-8%
CCOCCCNC(=O)CS(=O)(=O)Cc1nc(-c2cccc(OC)c2)oc1C,7%,-2%,1%,45µM*,-4%
Nc1cc2c(cc1O)CCCC2,-15%,3%,-25%,40µM*,-4%
Cc1cc(F)ccc1NC(=O)C1CCCN(S(=O)(=O)c2ccc3c(c2)CCCC(=O)N3)C1 (stereo not drawn),/,/,-1%,-1%,/
CC(=O)Nc1ccc(NS(=O)(=O)c2c(C(=O)N3CCCCCC3)c(C)n(C)c2C)cc1,/,/,0%,1%,/
CCOc1ccc(-c2nnc(SCC(=O)Oc3ccccc3)o2)cc1,/,/,-1%,-10%,/
CCCCN1CC2([N+](=O)[O-])C=CC(=O)C([N+](=O)[O-])(C1)C2CC(=O)c1ccccc1 (stereo not drawn),-3%,-13%,7%,22µM*,-7%
CCOc1ccc(-c2c(C)nn3c(C)c(C(=O)NCC(C)c4ccccc4)cnc23)cc1OCC (stereo not drawn),/,/,5%,-2%,/
